Among the data in PubChem BioAssay (EPA / NIEHS) are outcome and AC50 values, retold here.

Active and inactive are the calls of the source. The calls were made as follows: active = hit-call score of the fitted dose curve at least 0.9, where 1 is the maximum; inactive = score below 0.9.

Read-out in the assay: Macrophage colony-stimulating factor (MCSF), CSF1 (gene 1435)
Briefly: BSK_hDFCGF_MCSF: BioMAP Diversity Plus: hDFCGF Assay for Macrophage colony-stimulating factor (MCSF) Biomarker Activity (AID 2283060). To be noted: primary human foreskin fibroblasts; actives raise or lower the signal. On the procedure: BSK_hDFCGF is a cell-based, multiplexed-readout assay that uses foreskin fibroblast, a human skin primary cell, with measurements taken at 24 hours after chemical dosing in a 96-well plate.BSK_hDFCGF_MCSF is an assay component measured in the BSK_hDFCGF assay. It measures M-CSF antibody related to regulation of gene expression using ELISA technology.Data from the assay component BSK_hDFCGF_MCSF was analyzed into 1 assay endpoint. This assay endpoint, BSK_hDFCGF_MCSF, was analyzed with bidirectional fitting relative to DMSO as the negative control and baseline of activity. Using a type of binding reporter, gain or loss-of-signal activity can be used to understand changes in the signaling as they relate to the gene CSF1. Furthermore, this assay endpoint can be referred to as a primary readout, because this assay has produced multiple assay endpoints where this one serves a signaling function. To generalize the intended target to other relatable targets, this assay endpoint is annotated to the cytokine intended target family, where the subfamily is colony stimulating factor.
The levels of cell surface (or secreted, indicated by the prefix "s") biomarker endpoints were measured by ELISA. Overt cytotoxicity to cells in confluent adherent cultures (all systems other than the BT system) was assessed by measuring total protein levels using sulforhodamine B (SRB) staining in parallel cultures at the time of biomarker measurements, indicated as SRB endpoints. For proliferation assays for adherent cell types, individual cell types are cultured at sub-confluence and relative cell numbers quantified by SRB staining at time points optimized for each system (48 h: 3C and CASM3C systems; 72 h: BT and HDF3CGF systems; 96 h: SAg system). SRB was performed by staining cells with 0.1% SRB after fixation with 10% TCA and reading wells at 560 nm.Viability and proliferation of PBMC (T cells) was quantified by Alamar Blue reduction for the SAg and BT systems. For PBMC viability (referred to as PBMC Cytotoxicity within the assay endpoint names), cells were plated (75,000/well in a 96-well plate) and then chemical samples added for 1 h before addition of activators, SEB and TSST-1 (20 ng/mL final concentration each). Cells were incubated for 90 h. Then, Alamar Blue (20 uL/well) (Invitrogen, Cat DAL1100) was added for 6 h, and the plates were read with a fluorescence microplate reader at 546/580 nm (excitation/emission). For PBMC proliferation, cells were plated and activated as above but incubated for only 16 h prior to addition of Alamar Blue. Plates were read after 6 h.
In the case of `CCSC(=O)N1CCCCCC1`, the outcome was inactive.

Consider `COCC(C)N(C(=O)CCl)c1c(C)csc1C` (stereo not given), for which the result was inactive.

In the case of `Nc1c(Cl)c(F)nc(OCC(=O)O)c1Cl`, the outcome was inactive.

By AC50 is commonly meant the concentration giving half of the maximal activity seen. As to `CC(C)=CC1C(C(=O)OCc2coc(Cc3ccccc3)c2)C1(C)C` (stereo not given), the AC50 is 11.1 µM (active).

On to `COC(=O)N(C(=O)N1CO[C@@]2(C(=O)OC)Cc3cc(Cl)ccc3C2=N1)c1ccc(OC(F)(F)F)cc1`, for which the result was inactive.

With `CCN(CC)C(=O)C(C)Oc1cccc2ccccc12` (stereo not given), the result was inactive.

As for `CCNP(=S)(OC)O/C(C)=C/C(=O)OC(C)C` (stereo not given), the outcome was inactive.

Take `Cc1nc(N(C)C)nc(OC(=O)N(C)C)c1C`: the outcome was inactive.

With `CCOC(=O)C(C)OC(=O)c1cc(Oc2ccc(C(F)(F)F)cc2Cl)ccc1[N+](=O)[O-]` (stereo not given), the AC50 is 8.12 µM (active).

Take `CCOc1nc(F)cc2nc(S(=O)(=O)Nc3c(Cl)cccc3Cl)nn12`: the result was inactive.

Consider `COCc1cnc(C2=NC(C)(C(C)C)C(=O)N2)c(C(=O)O)c1` (stereo not given), for which the result was inactive.

For `CCOP(=O)(OCC)Oc1nc(Cl)c(Cl)cc1Cl`, the AC50 was 5.14 µM (active).

Consider `COP(=S)(OC)Oc1ccc([N+](=O)[O-])c(C)c1`, for which the AC50 was 13.2 µM (active).

Regarding `CC1(C)C(C(=O)OC(C#N)c2cccc(Oc3ccccc3)c2)C1(C)C` (stereo not given), the result was inactive.

Consider `COc1ccc(-c2ccccc2)cc1NNC(=O)OC(C)C`, for which the outcome was inactive.

Take `CC1(C)CON(Cc2ccccc2Cl)C1=O`: the result was inactive.

Turning to `N#Cc1c[nH]cc1-c1cccc2c1OC(F)(F)O2`, the AC50 is 8.88 µM (active).

With `CCCCC(C#N)(Cn1cncn1)c1ccc(Cl)cc1` (stereo not given), the outcome was inactive.

With `O=C1C2CC=CCC2C(=O)N1SC(Cl)(Cl)Cl` (stereo not given), the AC50 is 6.29 µM (active).

Take `Nc1cnn(-c2ccccc2)c(=O)c1Cl`: the outcome was inactive.

Consider `C=CCOC(=O)C(C)(C)OC(=O)c1cc(-n2c(=O)cc(C(F)(F)F)n(C)c2=O)ccc1Cl`, for which the AC50 was 1.88 µM (active).

As to `CNC(=O)Oc1cccc2ccccc12`, the AC50 is 29.7 µM (active).

Take `CC(C)N1C(=O)c2ccccc2NS1(=O)=O`: the outcome was inactive.

For the compound `CCCCOCN(C(=O)CCl)c1c(CC)cccc1CC`, the AC50 was 16.5 µM (active).

In the case of `CC(C)N1C(=O)N(c2ccccc2)CSC1=NC(C)(C)C`, the result was inactive.

Regarding `OC(c1ccc(Cl)cc1)(c1ccc(Cl)cc1)C(Cl)(Cl)Cl`, the AC50 was 8.17 µM (active).

On to `CC(C)NC(=O)N1CC(=O)N(c2cc(Cl)cc(Cl)c2)C1=O`, for which the result was inactive.

On to `O=c1n(Cl)c(=O)n(Cl)c(=O)n1Cl`, for which the result was inactive.

With `CC(C)Oc1cccc(NC(=O)c2ccccc2C(F)(F)F)c1`, the outcome was inactive.

As for `COC(=O)c1c(C(F)F)nc(C(F)(F)F)c(C2=NCCS2)c1CC(C)C`, the result was inactive.

For the compound `O=P(O)(O)CCCl`, the outcome was inactive.

As to `CN/C(=N\[N+](=O)[O-])NCc1cnc(Cl)s1`, the outcome was inactive.

Consider `CS(=O)(=O)c1ccc(C(=O)C2C(=O)CCCC2=O)c([N+](=O)[O-])c1`, for which the outcome was inactive.

Turning to `CCNC(=O)NC(=O)C(C#N)=NOC`, the outcome was inactive.

Take `COC(=O)NC(=S)Nc1ccccc1NC(=S)NC(=O)OC`: the outcome was inactive.

For `COc1cc(Cl)c(OC)cc1Cl`, the outcome was inactive.

With `Cc1cc(C)nc(Nc2ccccc2)n1`, the outcome was inactive.

Regarding `CC(C)C1(C)N=C(c2ncccc2C(=O)O)NC1=O` (stereo not given), the result was inactive.

As to `N#CN=C1SCCN1Cc1ccc(Cl)nc1`, the result was inactive.

In the case of `COP(=O)(OC)O/C(C)=C/C(=O)N(C)C`, the result was inactive.
